In the library only some 2% were active in any assay of this set; here they are far more common.
Shn3 3UTR inh: Schnurri-3 reporter inhibition in Clone20 osteoblasts. AID 588674. hit rate 0.52% among 360,000. inhibition, % at 12.5 µM. Clone20 osteoblast Shn3 3'UTR firefly luciferase, 24 h;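 active = mean inhibition of at least 75% with every replicate also reaching 75%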;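 also: 0% = median of neutral control wells and 100% = pilot-screen positive control compound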
LGR2 antag: inhibitors of bursicon-induced Drosophila LGR2 receptor cAMP signaling; hit rate 0.35% among 380,000; inhibition, % at 9.99 µM; HEK293 LGR2, CRE-luciferase, bursicon-stimulated, 4 h; AID 720647;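 active = drop in luminescence signal, shown as inhibition above about 50% in the replicate tests, limit read from the data, passing the limit was not always enough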;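 also: agonist challenge used bursicon conditioned medium at about half maximal strength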
KKLEB tox: counter-screen for CF NF-kB inhibitors: cytotoxicity. KKLEB CF airway cells viability, ATPlite luminescence, overnight; hits give low values; cells stimulated with P. aeruginosa culture filtrate. activity change (cytotoxicity), % at 5 µM. hit rate 0.36% among 360,000. AID 602141;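 active = corrected activity change at or below -50% at 5 µM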
CF NFkB inh: inhibitors of cystic fibrosis induced NF-kB. hit rate 0.86% among 360,000. KKLEB NF-kB-GFP reporter, PAF-induced, GFP fluorescence overnight. inhibition, % at 5 µM;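 active = at least 50% inhibition at 5 µM, scaled per plate between neutral and stimulator controls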;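 also: PAF is a Pseudomonas aeruginosa culture filtrate used as stimulus; plate controls were PAF-stimulated DMSO wells for no effect and unstimulated DMSO wells for full effect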
EWS-Fli inh: blocks EWS/Fli oncoprotein-driven transcription; A673 NR0B1-luciferase reporter, viability-normalised; inhibition, % at 12.6 µM; hit rate 0.67% among 350,000;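 active = mean inhibition of at least 50% after viability correction, with every replicate also passing that limit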;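 also: firefly luciferase signal divided by Alamar Blue viability fluorescence both relative to DMSO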
PAX8 inh HTS: lowers PAX8-driven luciferase in RMG-I cells | RMG-I TPO-luciferase reporter, SteadyGlo, 24 h | inhibition, % at 12.6 µM | hit rate 1.2% among 360,000 | AID 652154;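 active = mean replicate inhibition at least 60% with every replicate also reaching 60%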;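 also: luciferase light reporting Pax8 driven TPO promoter activity; plate controls were median of neutral control wells for no effect and mitoxantrone controls for full effect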
Starred values were filed as active, the others as inactive; ? = inconclusive; nt = not tested or not shown.

SMILES	Shn3 3UTR inh	LGR2 antag	KKLEB tox	CF NFkB inh	EWS-Fli inh	PAX8 inh HTS
CN1C/C(=C/c2ccccc2[N+](=O)[O-])C(=O)/C(=C\c2ccccc2[N+](=O)[O-])C1	-7	-45	3	-14	72*	nt
O=C(C1CC1)N1CC[C@@H]2[C@H]1c1cc(C#Cc3ccccc3F)ccc1N[C@@H]2CO	nt	4	nt	nt	2	-19
Cc1ccc(C(=O)N2CCCCC2)cc1NC1=C(Cl)C(=O)N(Cc2ccccc2)C1=O	28	18	-7	11	15	72*
C[C@@H]1CN([C@H](C)CO)S(=O)(=O)c2ccc(C#Cc3ccncc3)cc2O[C@H]1CN(C)C(=O)C1CCCCC1	nt	-5	nt	nt	15	78*
CC(C)C#Cc1cnc2c(c1)C(=O)N([C@@H](C)CO)C[C@H](C)[C@@H](CN(C)C(=O)Nc1cc(F)ccc1F)O2	nt	-6	nt	nt	-2	nt
COC1C(CO)OC(n2c3c(Cl)cccc3c3c4c(c5c6cccc(Cl)c6[nH]c5c32)C(=O)NC4=O)C(O)C1O (stereo unspecified)	0	60*	-36	-94	56*	113*
C[C@H](CO)N1C[C@H](C)[C@@H](CN(C)Cc2ccc(C(F)(F)F)cc2)OCCCC[C@H](C)Oc2ccc(NS(=O)(=O)c3cccs3)cc2C1=O	nt	-6	nt	nt	14	71*
OC[C@@H]1CC[C@@H]2O[C@H](CCc3ccc(C#CCc4ccccc4)cc3)[C@@H](n3cc(-c4ccccc4)nn3)C[C@@H]2O1	nt	nt	nt	nt	20	72*
O=[N+]([O-])c1cccc(NC(=S)NCc2ccncc2)c1	-6	-14	5	8	-12	7
O=C1N(CCS(=O)(=O)c2ccccc2)Cc2ccccc2C[C@]12N=C(c1ccc(OCCCO)cc1)O[C@@H]2c1ccccc1	nt	nt	nt	nt	-6	60
CC(C)CC#Cc1ccc2c(c1)O[C@@H](CN(C)C(=O)c1cccc(F)c1)[C@H](C)CN([C@H](C)CO)S2(=O)=O	nt	13	nt	nt	13	nt
Cc1ccc(S(=O)(=O)Nc2cccc3c2O[C@@H](CN(C)Cc2ccc(Cl)c(Cl)c2)[C@@H](C)CN([C@@H](C)CO)C3=O)cc1	nt	0	nt	nt	3	5
C[C@@H]1CN([C@H](C)CO)C(=O)c2cc(NC(=O)Nc3ccc(C(F)(F)F)cc3)ccc2O[C@@H](C)CCCCO[C@H]1CN(C)Cc1ccccc1	nt	9	nt	nt	77*	113*
O=C(C[C@@H]1CC[C@H]2[C@@H](COC[C@@H](O)CN2Cc2ccc(Oc3ccccc3)cc2)O1)N1CCOCC1	nt	-14	nt	nt	5	9
C[C@H](CO)N1C[C@H](C)[C@H](CN(C)S(=O)(=O)c2ccc(Cl)cc2)OCCCC[C@H](C)Oc2ccc(NC(=O)Nc3ccccc3)cc2C1=O	nt	9	nt	nt	-2	65*
Cc1ccc(NC(=O)C(=O)NCc2ccc(/C=C(/C#N)C(=O)NCc3cccnc3)o2)cc1	26	nt	-4	-17	nt	nt
CCn1c(Cl)c(C=O)s/c1=N\S(=O)(=O)c1ccccc1	99*	?	-85*	88*	14	10
Cc1nnc(N2C(=O)c3cccc4c([N+](=O)[O-])ccc(c34)C2=O)s1	22	-12	8	-12	68*	18
Cc1ccc(-c2ccc(CN3C(C)C(=O)N(Cc4cn(Cc5ccco5)nn4)CCS3(=O)=O)cc2)c(C)c1 (stereo unspecified)	-3	5	2	48	1	21
C/C(=N\NC(=O)c1nnn(-c2nonc2N)c1CN(C)c1ccccc1)c1ccccn1	92*	nt	0	6	nt	nt
CCN1[C@H](C(=O)NC2Cc3ccccc3C2)[C@@H](CO)[C@@H]2Cn3c(cccc3=O)[C@@H]21	nt	-9	nt	nt	-42	nt
C/C(=N\NC(=O)C12CCC(C)(C(=O)O1)C2(C)C)c1ccccc1O (stereo unspecified)	41	15	6	28	10	9
Cc1ccc(-c2cc(=O)c3cc(C)ccc3[nH]2)cc1	-33	53*	-37	-4	59*	-1
COc1cccc(/C=N/Nc2ncnc3c2ncn3Cc2ccccc2)c1O	90*	10	13	8	14	52
COC(=O)/C(=C\Nc1ccc(Cl)cc1Cl)NC(=O)c1ccc(OC)cc1	4	9	4	-10	53*	17
COc1ccc2cc1Oc1ccc(cc1)C[C@H]1c3c(cc(OC)c4c3Oc3c(ccc5c3[C@H](C2)N(C)CC5)O4)CCN1C	-33	nt	-88*	87*	nt	nt
c1ccc(-c2nnc(-c3ccccn3)s2)nc1	-2	60*	3	-13	49	1
